From PubChem
A selection: hits, their analogues and other compounds. The true share with any hit is near 7%.
S2 tox: cell viability loss in ATXN counter-screen | 400,000 compounds, 0.49% hits | S2 cells (HEK-293 line with an ATXN2-luciferase reporter) viability, CellTiter-Fluor protease fluorescence, 24 h | Potency, µM (series often up to 56.7 µM), hits mostly cytotoxic; also: potency is read from the fitted curve at half-maximal effect; nearly all actives have a fitted effect of over 40% in size
a7 integrin act: activates integrin-mediated alleviation for muscular dystrophy | alpha7betagal myoblasts, beta-gal FDG fluorescence, 48 h | Potency, µM (series often up to 38.3 µM), inactives show at the highest dose activation, most hits filed as activators | 350,000 compounds, 0.064% hits | AID 624291;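 also: potency is read from the fitted curve at half-maximal effect; 100% = response of the positive control SU9516; nearly all actives have a fitted effect of over 60% in size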
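Alpha7betagal+/- myoblasts (passage 13) were plated 16-24 hr, then exposed to compounds (1:260 dilution of DMSO stock) for 48 hours at 37C. After MPER lysis, β-galactosidase reporter activity was read as FDG fluorescence (ex 480/em 540) after 30 minutes.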
ATXN2 expr inh: inhibitors of ATXN2 expression. HEK-293 ATXN2-luciferase reporter, luminescence, 24 h. Potency, µM (titrated, usually from 57 µM), for the others: top-dose activity change, negative = inhibition, most hits filed as inhibitors. 360,000 compounds, 0.72% hits; also: potency is read from the fitted curve at half-maximal effect; % is scaled to controls: 0 for no effect and ±100 for the full control effect; nearly all actives have a fitted effect of over 55% in size
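qHTS (up to 57 uM final) was run with 24 h compound exposure of reporter cells at 37 °C. Each well was multiplexed: SteadyGlo luminescence measured ATXN2-luciferase expression after a fluorogenic Gly-Phe-AFC viability readout (25 uM final).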
IL-1B inflam inh: inhibitors of inflammasome signaling (IL-1 beta secretion); 360,000 compounds, 4.7% hits; THP-1 LPS/ATP IL-1B secretion, AlphaLISA, 16 h; stronger effect = lower value; activity change, % at 57.5 µM; in the data active = activity change below about -50%; inconclusive = mostly about -30% to -49%; also: % is scaled to controls: 0 for no effect and ±100 for the full control effect
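THP-1 cells pretreated 1 hr with compounds (up to 57.5 uM final), then stimulated with LPS (250 ng/mL final) plus ATP (1.25 mM final); secreted IL-1B measured by AlphaLISA after 16 hr, decreased signal indicating inhibition.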
D3 ag: D3 dopamine receptor (human) agonism; D3R DiscoveRx beta-arrestin cells, luminescence, 90 min; max activation, %; 410,000 compounds, 0.58% hits; AID 652048; in the data active = max activation above about 30%; also: 0% is about no effect
Target sequence (P35462 whole entry, looked up): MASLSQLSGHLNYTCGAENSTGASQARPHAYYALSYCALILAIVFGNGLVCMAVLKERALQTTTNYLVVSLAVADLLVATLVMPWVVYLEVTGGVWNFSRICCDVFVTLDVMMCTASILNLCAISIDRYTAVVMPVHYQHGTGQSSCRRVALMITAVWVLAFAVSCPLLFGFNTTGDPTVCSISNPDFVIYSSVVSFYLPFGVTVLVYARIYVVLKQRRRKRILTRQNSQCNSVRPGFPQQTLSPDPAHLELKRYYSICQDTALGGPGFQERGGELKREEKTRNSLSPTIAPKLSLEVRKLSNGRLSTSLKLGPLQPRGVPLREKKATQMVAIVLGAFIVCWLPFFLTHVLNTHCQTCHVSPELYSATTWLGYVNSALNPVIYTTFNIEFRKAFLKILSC
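Agonist-mode cell screen: cells plated at 1500/well and incubated overnight at 37 °C, then exposed to library compounds for 90 min at 37 °C. Detection reagent was added for 30–60 min at room temperature, and luminescence was read.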
D3 antag: D3 dopamine receptor (human) antagonism. P35462. 360,000 compounds, 2.5% hits. D3R cells, DiscoveRx beta-arrestin luminescence, antagonist mode; stronger effect = lower value. AID 652054. max response, negative = inhibition, %; in the data active = max response below about -50%; inconclusive = no clear call, values can overlap the other calls; also: % is scaled to controls: 0 for no effect and ±100 for the full control effect
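Cells plated overnight at 1500 cells/well, then exposed to library compounds with dopamine controls for 90 minutes at 37 degrees C. DiscoveRx reagent added for 30–60 minutes at room temperature; luminescence read, quantitative HTS format.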
Numbers without * were called inactive; i = inactive; ? = inconclusive; · = not tested or not shown; [ ] = remark or other dose. Unless noted, calls follow the shape of the dose curve; as a rule, active = well fitted curve in the direction sought with a large enough effect; inconclusive = small, poorly fitted or top-dose-only effect, or another doubt; inactive = no such curve, though single readings can be large; an effect the other way counts as inactive or inconclusive.

SMILES	S2 tox	a7 integrin act	ATXN2 expr inh	IL-1B inflam inh	D3 ag	D3 antag
COc1ccc(NC(=O)C2CCN(C(=O)NC3CCCCC3)CC2)c(OC)c1	i	-23%	2%	-6	0	6
CCOc1ccccc1C(=O)NCCc1cnc[nH]1	i	-9%	-3%	-19	-4	-8
C(=N\Nc1nc2ccccc2[nH]1)/c1cccc2cccnc12	?	-14%	·	217	-21	6
CC(C)C[C@@H](CN1CCC[C@@H]1CN1C(=S)NC[C@@H]1Cc1ccccc1)N1C[C@H](Cc2ccc(O)cc2)N(CC2CCCCC2)C1=S	?	·	-7%	8	0	3
COc1ccc(NC(=O)Cn2ccc(C(F)(F)F)n2)cc1S(=O)(=O)N1CCOCC1	i	17%	1%	-6	-2	-13
O=[N+]([O-])c1cccc2nc3ccccc3c(NCCCn3ccnc3[N+](=O)[O-])c12	?	-54%	0.27µM*	-102*	-15	?
COC(=O)C[C@@H]1C=C[C@H](NC(=O)Cc2ccccn2)[C@@H](CO)O1	·	·	·	27	30*	-1
COc1ccc(CN(C(=O)CNC(=O)c2ccco2)C(C(=O)NCC2CCCO2)c2ccccc2)cc1 (stereo not given)	i	16%	-22%	-16	-2	0
c1ccc(-c2nnnn2CCOCCn2nnnc2-c2ccccc2)cc1	i	0%	6%	5	5	-21
Cc1c(NC(=O)c2nn3c(C(F)(F)F)cc(-c4ccccc4)nc3c2Cl)c(=O)n(-c2ccccc2)n1C	i	-19%	-19%	-51*	-15	-13
Cc1cc(C)cc(NC(=O)N2CCNC(=O)C2CC(=O)Nc2cc(Cl)ccc2Cl)c1 (stereo not given)	i	-19%	-16%	-57*	6	8
N#C/C(=C\c1ccc(N2CCOCC2)o1)C(=O)NCCc1ccccc1	·	11%	62%	-51*	-15	-4
O=C1OC(Nc2nc(-c3ccc(F)cc3)cs2)c2ccccc21 (stereo not given)	?	-39%	-38%	-92*	-15	-22
CN(C)c1ccc(S(=O)(=O)N(C)C)cc1NC(=O)Cc1cccc2ccccc12	i	17%	3%	-52*	-13	-12
CCOC(=O)CN1CC23C=CC(O2)C(C(=O)Nc2ccc(OCC)cc2)C3C1=O (stereo not given)	i	-4%	4%	9	-2	1
CCOC(=O)c1c(NC(=O)/C=C/c2ccc(OCC)cc2)sc(C)c1C	i	·	5%	·	7	·
CCCCc1c(-c2ccccc2Br)ncn1CCc1ccccc1OC	·	·	?	-79*	1	21
O=C(Nc1ccc(CN2CCCCC2)cc1)c1sc2ccccc2c1Cl	i	-25%	-33%	-57*	-34	?
CC1(C(=O)Nc2ccc3c(c2)OCO3)CCN1C(=O)Cc1cc(F)ccc1F (stereo not given)	i	·	-3%	-21	-2	-10
Cc1csc(Sc2nc3c(c(=O)[nH]c(=O)n3C)n2CCCc2ccccc2)n1	i	-21%	-11%	5	1	25
CO[C@@H](C(=O)N1Cc2[nH]nc(NC(=O)c3ccc(N4CCN(C)CC4)cc3)c2C1)c1ccccc1	·	·	27µM*	·	·	·
Cc1cc(NC(=O)CSCC(=O)N(c2ccc(F)cc2)C(C(=O)NC2CCCCC2)c2ccc(O)c(O)c2)no1 (stereo not given)	i	-18%	-10%	-50*	3	9
CCN(CC)c1ccc(N=Cc2ccc(N(CC)CC)cc2O)cc1	?	-10%	?	29	-8	-19
Cn1nc(C(C)(C)C)cc1C(=O)NCc1ccc(N2CCCC2=O)cc1	i	-57%[7.66 µM]	-14%	-12	2	31
O=C(NCc1ccccc1)C1C(c2ccc3c(c2)OCO3)=Nc2ccccc2N1C(=O)c1cccc(C(F)(F)F)c1 (stereo not given)	·	·	·	-20	-7	-14
COc1cccc2sc3ccc(C#CC4(O)CCCCC4)cc3c(=O)c12	i	-5%	?	-57*	12	82
COCCn1c(C)cc(O)c(C(c2ccc(OC)cc2)N2CCCCC2)c1=O (stereo not given)	·	·	·	·	-4	·
Cc1[nH]n(-c2cccc(Cl)c2)c(=O)c1-c1ccccc1	i	17%	1%	0	-2	-52*
